Pin1 inhibitor: qHTS Assay to Find Inhibitors of Pin1; Pin1 FP peptide displacement, HiFluor488, 10 min; Potency, µM (titrated, usually from 115 µM), without a hit: at the top dose activity, negative = inhibition, hits mostly inhibitors; hit rate 0.009% among 390,000; AID 504891, 2011; active = well fitted inhibition curve with a large enough effect in the polarisation, with a control signal flat, not every such curve was filed as active; inconclusive = small, poorly fitted or top-dose-only effect, or effect the other way, or a change in a side signal; inactive = no such curve, though single readings can be large or run the other way; the % refers to the polarisation; note: potency is the fitted concentration of half-maximal effect
Target sequence (Q13526 whole entry, looked up): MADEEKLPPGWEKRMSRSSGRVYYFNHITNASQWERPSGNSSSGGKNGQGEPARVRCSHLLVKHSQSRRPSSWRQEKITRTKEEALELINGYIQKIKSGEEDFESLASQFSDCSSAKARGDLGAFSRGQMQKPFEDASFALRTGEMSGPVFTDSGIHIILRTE
Tb PFK block: qHTS Assay to Find Inhibitors of T. brucei phosphofructokinase; T. brucei PFK, ADP-Glo luminescence; hit rate 0.17% among 330,000; Potency, µM (doses to about 57.5 µM), without a hit: top-dose activity, negative = inhibition, actives largely listed as inhibitors;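 note: potency is the fitted concentration of half-maximal effect; 0% = uninhibited 1x PFK enzyme wells and -100% = no-enzyme wells; nearly all actives have a fitted effect of over 60% in size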
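1.25 nM PFK with 0.5 mM F6P and 0.1 mM ATP in 0.1 M TEA pH 8.0, 5 mM MgCl2, incubated 45 min at room temperature; ADP measured by ADP-Glo luminescence; compounds titrated up to 57 uM.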
PI5P4K alpha inh: qHTS for Inhibitors of phosphatidylinositol 5-phosphate 4-kinase (PI5P4K). max response, %. hit rate 1.2% among 330,000. PI5P4Kalpha enzyme, ADP-Glo luminescence, 60 min; hits give low values. Phosphatidylinositol 5-phosphate 4-kinase type-2 alpha (Homo sapiens), P48426; active = max response of -50% or lower; inconclusive = between -30% and -50%; inactive = -30% or higher; note: value at the top dose of about 77 µM
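Human PI5P4Kalpha with substrate in 0.038 M HEPES pH 7.4, 0.28 mM EGTA, 0.1% CHAPS, 5% DMSO; reaction started with 5 microM ATP (final), 60 min at room temperature. ADP formed read by ADP-Glo luminescence.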
PI4K2A block: qHTS for small molecular inhibitors of PI4K2A; purified PI4K2A, ADP-Glo luminescence, 1 h; hits give low values; hit rate 0.13% among 420,000; activity change, negative = inhibition, % at 76.9 µM; AID 1346378, 2018; Phosphatidylinositol 4-kinase type 2-alpha (Homo sapiens), Q9BTU6; in the data active = activity change below about -50%; inconclusive = mostly about -30% to -49%;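 note: -100% = wells without enzyme as full effect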
Target sequence (Q9BTU6 whole entry, looked up): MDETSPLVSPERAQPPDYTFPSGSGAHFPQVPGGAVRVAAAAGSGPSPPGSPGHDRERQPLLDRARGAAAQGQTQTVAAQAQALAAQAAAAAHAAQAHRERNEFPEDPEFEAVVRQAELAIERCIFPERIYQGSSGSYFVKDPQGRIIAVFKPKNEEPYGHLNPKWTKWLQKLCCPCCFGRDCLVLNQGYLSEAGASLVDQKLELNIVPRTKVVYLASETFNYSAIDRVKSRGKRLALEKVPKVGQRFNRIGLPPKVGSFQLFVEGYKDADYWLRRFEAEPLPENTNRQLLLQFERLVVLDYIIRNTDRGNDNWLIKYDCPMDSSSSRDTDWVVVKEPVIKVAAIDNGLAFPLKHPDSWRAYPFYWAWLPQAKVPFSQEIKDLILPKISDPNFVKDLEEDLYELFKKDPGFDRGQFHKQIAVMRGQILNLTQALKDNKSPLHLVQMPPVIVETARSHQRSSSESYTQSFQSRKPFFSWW
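ADP-Glo luminescence measured ADP generated by PI4K2A enzyme (4 ug/mL before mixing) with 1.2 mM PI substrate (pre-mix) and 300 microM ATP (pre-mix). Tris pH7.5 buffer with MgCl2, Triton X-100; 1 h reaction at ambient temperature.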
PGK inhibitor: qHTS Assay to Find Inhibitors of Phosphoglycerate Kinase; Potency, µM (top dose mostly 57.5 µM), for inactives: at the top dose activity change, negative = inhibition, usual class: inhibitors; hit rate 0.043% among 380,000; AID 602233, 2012; PGK/GAPDH coupled, Kinase-Glo luminescence, 60 min; Phosphoglycerate kinase, glycosomal (Trypanosoma brucei brucei), P07378; note: potency is the fitted concentration of half-maximal effect; nearly all actives have a fitted effect of over 60% in size
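Recombinant glycosomal PGK reaction used 1,3-bisphosphoglycerate generated in-well by GAPDH (100nM final) in 100mM TEA pH 7.6, 5mM MgCl2, 0.01% Tween-20. After 60 minutes at room temperature, ATP was read by Kinase-Glo Plus luminescence end-point.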
ADP-Glo interf: qHTS for Inhibitors of PI5P4K: ADP-Glo counter assay. ADP-Glo detection counter-screen, luciferase luminescence, no enzyme. AID 743285, 2014. 1,100 tested, under 10 active. Potency, µM (doses to about 76.9 µM), without a hit: at the highest dose activity change, negative = inhibition, usual class: inhibitors. shares compounds with PI5P4K alpha inh
Starred values were filed as active, the others as inactive. This is one part of a sample in which hits are shown more often than they occur. Unless noted, calls come from the whole dose curve; as a rule, active = well fitted curve in the direction sought with a large enough effect; inconclusive = small, poorly fitted or top-dose-only effect, or another doubt; inactive = no such curve, though single readings can be large; an effect the other way counts as inactive or inconclusive. Unless noted, % is set by controls: 0 for no effect and ±100 for the full control effect.

For CCCCOc1ccc(S(=O)(=O)NC(=O)C2(C)CCN2C(=O)CCc2ccccc2)cc1 (stereo not given) the results were PI5P4K alpha inh -53.3*, PI4K2A block -0.3 and ADP-Glo interf -1.2%.
For CCOC(=O)[C@]12CCCCC/C=C\1N(CCc1ccc(Cl)cc1)C(=O)[C@H]2CC(=O)N1CCCCC1 the results were PI4K2A block -2.0.
Screening COc1ccc2nc(SCC(=O)N3CCN(c4ccc(F)cc4)CC3)c(C#N)cc2c1 returned Pin1 inhibitor inconclusive, Tb PFK block 11.3%, PI5P4K alpha inh -50.2*, PI4K2A block -12.5, PGK inhibitor -3.7% and ADP-Glo interf 5.6%.
For Cc1ccc(CNC(=O)CCS(=O)(=O)c2ccc(Cl)cc2)cc1 the results were Pin1 inhibitor 0.0%, Tb PFK block -1.4%, PI5P4K alpha inh -93.9*, PI4K2A block -2.8, PGK inhibitor -18.9% and ADP-Glo interf -10.3%.
`CCOC(=O)c1cnc2cc(C)ccn2c1=O` gave Pin1 inhibitor 8.9%, Tb PFK block -0.1%, PI5P4K alpha inh -19.7, PI4K2A block 1.5, PGK inhibitor -4.5% and ADP-Glo interf -3.5%.
COc1cc(C2Nc3ccccc3C(=O)N2Cc2ccccc2)ccc1OCc1ccc(NC(C)=O)cc1 (stereo not given) was read as Pin1 inhibitor -3.8%.
`Cc1cc(=O)oc2cc(O[C@@H]3SC[C@@H](O)[C@H](O)[C@H]3O)ccc12` gave PI4K2A block -0.5.
NS(=O)(=O)c1cccc(NC(=O)CSc2nnnn2-c2ccccc2)c1 was read as Pin1 inhibitor -0.6%, Tb PFK block -1.4%, PI5P4K alpha inh -89.1*, PI4K2A block 7.4, PGK inhibitor 1.3% and ADP-Glo interf -5.6%.
`FC(F)(F)C1=Nc2cccc3cccc(c23)N1` gave Tb PFK block -0.3%, PI5P4K alpha inh -82.4*, PI4K2A block -64.3*, PGK inhibitor -5.6% and ADP-Glo interf -5.4%.
For Cc1ccc([C@@H]2CC=C(C(=O)O)[C@H](c3ccc(C(C)(C)C)cc3)N2S(=O)(=O)c2ccc(C)cc2)cc1 the results were Tb PFK block 0.0%, PI5P4K alpha inh -22.6, PI4K2A block -1.1 and PGK inhibitor -5.2%.
Screening CC(C)Cc1nnc(NC(=O)CC(=O)Nc2ccccc2C(=O)O)s1 returned Pin1 inhibitor 3.7%, Tb PFK block 1.9%, PI5P4K alpha inh -56.9*, PI4K2A block 1.1, PGK inhibitor -6.4% and ADP-Glo interf 0.3%.
For O=C(NC1CCCC1)C1CSCCS(=O)(=O)N1Cc1ccc(F)cc1 (stereo not given) the results were PI4K2A block 5.5.
Screening COc1cccc(NC(=O)c2cc(-c3ccco3)nc3ccccc23)c1 returned Pin1 inhibitor 40.7%, PI5P4K alpha inh -26.6, PI4K2A block -0.6 and PGK inhibitor -8.6%.
Screening CCOC(=O)[C@]12CCCCC/C=C\1N(CCc1ccc(Cl)cc1)C(=O)[C@H]2CC(=O)NCc1ccc(OC)c(OC)c1 returned PI4K2A block 4.0.
`Cc1ccc(-n2c(=S)[nH]c3sc4c(c3c2=O)CCC4)cc1` gave Pin1 inhibitor -0.7%, Tb PFK block 0.7%, PI5P4K alpha inh -54.6*, PI4K2A block 2.8, PGK inhibitor inactive and ADP-Glo interf -0.1%.
For N#Cc1c(-c2ccc(Cl)cc2Cl)nc2n(c1=O)CCS2 the results were Pin1 inhibitor 26.4%, Tb PFK block 0.3%, PI5P4K alpha inh -54.2*, PI4K2A block -4.5, PGK inhibitor -9.9% and ADP-Glo interf 1.8%.
Screening COc1ccc(OC)c(NC(=O)CSc2ccc(-c3ccco3)nn2)c1 returned Pin1 inhibitor inconclusive, Tb PFK block -21.1%, PI5P4K alpha inh -50.9*, PI4K2A block -18.6, PGK inhibitor 8.8% and ADP-Glo interf -9.6%.
`COc1ccc(C(C(=O)NC(C)(C)C)n2c(=O)c(-c3ccco3)nc3ccccc32)cc1` (stereo not given) gave PI5P4K alpha inh -25.0 and PI4K2A block -7.8.
`NS(=O)(=O)c1ccc(NC(=O)c2ccc(S(=O)(=O)N3CCc4ccccc43)cc2)cc1` gave Pin1 inhibitor 16.5%, Tb PFK block 1.7%, PI5P4K alpha inh -65.6*, PI4K2A block -0.3, PGK inhibitor -5.1% and ADP-Glo interf -3.3%.
CCCCc1nnc(NC(=O)CC(=O)Nc2ccccc2C(=O)O)s1 was read as Pin1 inhibitor -11.3%, Tb PFK block 1.4%, PI5P4K alpha inh -61.3*, PI4K2A block 4.8, PGK inhibitor -0.1% and ADP-Glo interf -8.7%.
For O=C(OCc1nnc(-c2ccccc2)o1)c1ccc2ccccc2n1 the results were Pin1 inhibitor -0.3%, Tb PFK block 0.0%, PI5P4K alpha inh -66.2*, PI4K2A block 2.2, PGK inhibitor -1.8% and ADP-Glo interf -6.0%.
For O=C(Nc1cc(C(=O)N2CCCC2)ccc1N1CCCC1)c1ccccc1F the results were Pin1 inhibitor -3.4%, Tb PFK block -6.7%, PI4K2A block 1.1 and PGK inhibitor -7.4%.
CCc1ccc(N2CSC3=C(C#N)C(c4cccs4)CC(=O)N3C2)cc1 (stereo not given) was read as Pin1 inhibitor 18.8%, Tb PFK block -15.0%, PI5P4K alpha inh -68.2*, PI4K2A block -16.7, PGK inhibitor -10.9% and ADP-Glo interf -7.9%.
For c1ccc(Cn2ccc3ccc(-c4ccc5ccn(Cc6ccc7ccccc7c6)c5c4)cc32)cc1 the results were PI4K2A block 1.7.
For CC1CCCCC12NC(=O)N(CC(=O)Nc1sc3c(c1C(N)=O)CCC3)C2=O (stereo not given) the results were Pin1 inhibitor inconclusive, Tb PFK block -12.0%, PI5P4K alpha inh -60.4*, PI4K2A block -8.5, PGK inhibitor inactive and ADP-Glo interf 0.1%.
Screening Cc1ccc(C(c2cc(Cl)c3cccnc3c2O)N2CCN(C)CC2)cc1 (stereo not given) returned Pin1 inhibitor -1.6%, Tb PFK block -13.0%, PI5P4K alpha inh -88.9*, PI4K2A block 1.7, PGK inhibitor inactive and ADP-Glo interf 6.2%.
C=CC(=O)Nc1cccc(Oc2ccnc(Nc3ccc(N4CCN(C)CC4)cc3)n2)c1 was read as Pin1 inhibitor 10.2%, PI5P4K alpha inh -10.3, PI4K2A block 3.1 and PGK inhibitor -6.3%.
For Cc1ccc(N2CSC3=C(C#N)C(c4cccs4)CC(=O)N3C2)cc1 (stereo not given) the results were Pin1 inhibitor 21.9%, Tb PFK block -17.4%, PI5P4K alpha inh -59.9*, PI4K2A block -6.5, PGK inhibitor -1.9% and ADP-Glo interf -2.7%.
Screening CCN1C(=O)N[C@@H](c2cccs2)C(C(=O)OC)=C1C returned Pin1 inhibitor -0.4%, PI5P4K alpha inh -0.4, PI4K2A block 4.4 and PGK inhibitor -7.1%.
